These results are taken from PubChem BioAssay AID894 (National Center for Advancing Translational Sciences (NCATS), 2007).

SMILES strings stand for the structures. Where “and” joins values, the source holds several entries; their conditions need not be identical. Equal entries are not always repeated. Screen size: about 150,000 compounds; about 6,500 (4.3%) were called active. Not shown: some 12% with an inconclusive outcome. The sample holds actives, similar compounds and a random draw of the others, so the mix is not that of the screen. The call rests on the fitted dose curve; in most records, active means well fitted inhibition curve with a large enough effect (not every such curve was filed as active); inconclusive means small, poorly fitted or top-dose-only effect, or another doubt; inactive means no such curve, though single readings can be large or run the other way.
On the % scale 0 is the no-effect control and ±100 the full control effect; potency means the concentration at half of the fitted maximal effect.

For this experiment, the target named is 15-hydroxyprostaglandin dehydrogenase [NAD(+)] (Homo sapiens) (UniProt P15428). In words: qHTS Assay for Inhibitors of HPGD (15-Hydroxyprostaglandin Dehydrogenase). The conditions noted are these: purified HPGD, NADH fluorescence kinetic, PGE2 substrate; activity change, negative = inhibition: active compounds read low. The procedure, abridged: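 20 nM HPGD preincubated 15 min at room temperature with compound in 50 mM Tris-HCl pH 8, 0.01% Tween 20. Started with 1 mM NAD+ and 30 uM prostaglandin E2; NADH fluorescence (360/450 nm) read 5 times over 30-s intervals, last minus first.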
Sequence of 15-hydroxyprostaglandin dehydrogenase [NAD(+)] (Homo sapiens) (P15428 whole entry, looked up): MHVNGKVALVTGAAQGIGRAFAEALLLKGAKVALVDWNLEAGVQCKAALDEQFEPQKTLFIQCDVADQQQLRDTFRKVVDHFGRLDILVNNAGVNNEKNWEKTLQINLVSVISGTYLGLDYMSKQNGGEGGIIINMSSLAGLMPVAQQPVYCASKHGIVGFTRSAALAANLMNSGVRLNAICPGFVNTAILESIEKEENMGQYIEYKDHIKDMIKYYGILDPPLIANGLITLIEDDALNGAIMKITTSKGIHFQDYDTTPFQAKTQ
Consider `CCOc1ccc(N2C(=O)/C(=C/c3ccc(C)o3)N(C)C2=S)cc1`, for which the activity change, negative = inhibition is -30% (inactive).

As to `OCCNCCOc1ccc(Cl)c(Cl)c1`, the activity change, negative = inhibition is -9% (inactive).

With `CCOC(=O)N1CCN(C(=O)C2CCN(Cc3ccc(OC)cc3OC)CC2)CC1`, the activity change, negative = inhibition was -11.3% (inactive).

`O=C(O)Cc1ccc(NC(=O)c2cccs2)cc1`: the activity change, negative = inhibition was -5.78% (inactive).

Consider `O=C(O)Cc1ccc(-c2ccccc2)cc1`, for which the activity change, negative = inhibition is -9.59% (inactive) and -19% (inactive).

With `CCCc1nnc(NC(=O)CN2C(=O)c3ccccc3S2(=O)=O)s1`, the Potency was 14.1 µM (active).

For the molecule `Cc1ccc(S(=O)(=O)N2CCOCC2)cc1C(=O)NC(=S)N(Cc1ccccc1)C(C)C`, the activity change, negative = inhibition was -17.6% (inactive).

With `CC(C)CCNC(=O)c1cccnc1Sc1ccccc1`, the activity change, negative = inhibition was -7.91% (inactive).

Consider `Cc1cccc(-n2c(N)c(C(=O)N3CCN(C)CC3)sc2=S)c1`, for which the Potency was 10 µM (active).

Regarding `O=C(CSc1nnc2scc(-c3ccc(F)cc3)n12)NCc1ccco1`, the activity change, negative = inhibition is -3.23% (inactive).

Regarding `O=S(=O)(NCc1ccccn1)c1ccc(F)cc1`, the activity change, negative = inhibition was -6.74% (inactive).

`CCCc1cc(=O)n2[nH]c(SCc3ccccc3)nc2n1`: the activity change, negative = inhibition is -15.8% (inactive).

For `O=C(COC(=O)Cc1ccc(Br)cc1)Nc1c(F)c(F)c(F)c(F)c1F`, the activity change, negative = inhibition is -9.95% (inactive).

`O=C(O)C1CC=CCC1C(=O)Nc1ccccc1C(=O)N1CCN(c2ccccc2)CC1` (stereo not drawn): the activity change, negative = inhibition is -1.15% (inactive).

For the molecule `N#Cc1ccccc1NC(=O)c1cccc(COc2ccc(Cl)cc2Cl)c1`, the activity change, negative = inhibition was -14.4% (inactive).

As to `COc1ccc(C)cc1NC(=O)CSc1ccc(Cl)cc1`, the activity change, negative = inhibition is -13.4% (inactive).

For the molecule `COc1cc2c3c(c1)/C(=C1/SC(=S)NC1=O)C(=O)N3C(C)(C)C=C2C`, the activity change, negative = inhibition was -26.1% (inactive).

Take `O=c1[nH]n(-c2cccc(Cl)c2)c2ncccc12`: the Potency was 6.31 µM (active).

As for `Cc1cccc(NC(=O)CSc2nc3[nH]ncc3c(=O)[nH]2)c1`, the activity change, negative = inhibition was -11% (inactive).

Take `O=C(NN1C(=O)C2C3C=CC(O3)C2C1=O)c1ccncc1` (stereo not drawn): the activity change, negative = inhibition was 2.88% (inactive).

Consider `COCC(C)n1c(C)cc(C(=O)CSc2cc(C)c3ccccc3n2)c1C` (stereo not drawn), for which the activity change, negative = inhibition is -10.7% (inactive).

Regarding `Cc1ccc(S(=O)(=O)N2CCCC2C(=O)OCc2nc3sc(C)c(C)c3c(=O)[nH]2)cc1` (stereo not drawn), the activity change, negative = inhibition is -20.7% (inactive).

For the molecule `O=C(COC(=O)/C=C/c1cccc(Cl)c1)NCCc1ccccc1`, the activity change, negative = inhibition was -5.17% (inactive).

For the molecule `CC(Nc1oc(-c2ccccc2)nc1-c1ccccc1)c1ccccc1` (stereo not drawn), the activity change, negative = inhibition was 0.641% (inactive) and -7.86% (inactive).

Take `CCOc1ccc2nc(NC(=O)c3cc([N+](=O)[O-])ccc3N3CCOCC3)sc2c1`: the activity change, negative = inhibition is -5.12% (inactive).

`O=C(c1ccccc1)c1ccc(OC(=O)N2CCCC2)cc1`: the activity change, negative = inhibition is -20% (inactive).

For the molecule `CC(C)(C)C(=O)NC(NC(=S)Nc1ccc(S(N)(=O)=O)cc1)C(Cl)(Cl)Cl` (stereo not drawn), the activity change, negative = inhibition is -0.407% (inactive).

For the molecule `O=C(CN1C(=O)/C(=C\c2ccc(C(F)(F)F)cc2)Sc2ccccc21)NCc1ccco1`, the activity change, negative = inhibition was 33.1% (inactive).

With `COc1cccc(NC(=O)c2nn(C34CC5CC(CC(C5)C3)C4)cc2[N+](=O)[O-])c1`, the activity change, negative = inhibition was -4.79% (inactive).

Take `Cc1ccc(C(=O)NC2CCN(C(=O)N3CCOCC3)CC2)cc1`: the activity change, negative = inhibition is -4.3% (inactive).

As to `COCCn1c(=O)[nH]c(=O)c2cc(C(=O)c3cc(OC)ccc3O)cnc21`, the Potency was 25.1 µM (active).

Turning to `CC(Oc1ccc(Cl)cc1Cl)C(=O)/C=C/N(C)C` (stereo not drawn), the Potency is 22.4 µM (active).

For `COc1cc(/C=C2/C(=O)ON=C2C)ccc1OCc1ccccc1F`, the Potency is 1.58 µM (active).

For the molecule `O=C(NCc1ccco1)c1cc2sccc2n1Cc1ccc(F)cc1`, the Potency is 17.8 µM (active).

For the molecule `CCc1cccc(CC)c1NC(=S)NCc1ccc2[nH]c(C)cc2c1`, the activity change, negative = inhibition was -1.27% (inactive).

On to `COCCOC(=O)c1sc(=S)n(CCOC)c1N`, for which the Potency is 28.2 µM (active).

As for `O=C(NCc1ccco1)O[C@@H]1C(=O)c2cc(Br)ccc2O[C@H]1c1ccc2c(c1)OCO2`, the activity change, negative = inhibition is -7.84% (inactive).

Turning to `COc1ccc(Cl)cc1NC(=O)Cn1nc(-c2ccc(C)cc2)n(C)c1=S`, the activity change, negative = inhibition was -0.416% (inactive).

On to `CCc1cccc(C)c1NC(=O)CSc1nnc(-c2ccco2)n1N`, for which the activity change, negative = inhibition was -10.6% (inactive).

Consider `CN(C)CCSc1nc(N)c2c3c(sc2n1)COC(C)(C)C3`, for which the activity change, negative = inhibition was -15.6% (inactive).

Consider `Cc1nc2ccccc2n1CC(=O)N/N=C/c1cccs1`, for which the activity change, negative = inhibition was -4.95% (inactive).

For the molecule `Cc1ccc(S(=O)(=O)N2CCC(C(=O)N[C@@H](C)C(=O)NCc3ccco3)CC2)cc1`, the activity change, negative = inhibition is -1.88% (inactive).

In the case of `Cn1cnc([N+](=O)[O-])c1Sc1ccccc1`, the Potency is 15.8 µM (active).

With `COc1ccc(S(=O)(=O)Nc2ccc3oc(C)c(C(C)=O)c3c2)cc1`, the activity change, negative = inhibition was -11.3% (inactive).

For the molecule `CCn1c(SCC(=O)c2ccc3ccccc3c2)nnc1-c1cccs1`, the activity change, negative = inhibition was -18.4% (inactive).

On to `COc1ccccc1N1CCN(C(=O)c2ccc(S(=O)(=O)N3CCCCC3)cc2)CC1`, for which the activity change, negative = inhibition is -4.4% (inactive).

For `CCCSc1nc2c(c(=O)n(C)c(=O)n2C)n1Cc1ccc(C)cc1`, the activity change, negative = inhibition was -7.96% (inactive).

Take `COCCn1c(=NC(=O)c2ccccc2[N+](=O)[O-])sc2cc(S(C)(=O)=O)ccc21`: the activity change, negative = inhibition was -11.2% (inactive).

Take `CCOC(=O)c1cc2n(c1N)-c1ccccc1C2=O`: the Potency was 31.6 µM (active).

With `Cc1cccc(C)c1NC(=O)CSc1ccc([N+](=O)[O-])cn1`, the activity change, negative = inhibition was -5.79% (inactive).

Regarding `COc1cc(OC)c(-n2c(C)cc(C=O)c2C)cc1Cl`, the Potency is 3.55 µM (active).

Take `COc1ccc(-c2csc(NC(=O)COC(=O)Cc3ccc(Cl)cc3Cl)n2)cc1`: the activity change, negative = inhibition is -9.05% (inactive).

On to `CC(CNC(=O)c1ccc(Br)o1)NC(=O)c1ccc(Br)o1` (stereo not drawn), for which the activity change, negative = inhibition is -8.51% (inactive).

`CCCCNS(=O)(=O)c1ccc2nc(SCC(=O)Nc3cc(C)cc(C)c3)[nH]c2c1`: the activity change, negative = inhibition was -21.1% (inactive).

Consider `COc1ccc(Cc2nnc(N/N=C/c3ccccc3O)[nH]c2=O)cc1OC`, for which the activity change, negative = inhibition is -16.1% (inactive).

For the molecule `Cc1ccc(C(=O)c2c(NC(=O)c3ccncc3)sc3c2CCCC3)cc1`, the activity change, negative = inhibition was -22.2% (inactive).

For `COC(=O)C1=C(C(=O)OC)[C@@H]2N(C)c3ccccc3[C@@]23C[C@@H](C(=O)OC)N(S(=O)(=O)c2cccs2)C3=N1`, the activity change, negative = inhibition is -9.16% (inactive).

Consider `O=C(Oc1ccccc1C(=S)N1CCCCC1)c1cc([N+](=O)[O-])cc([N+](=O)[O-])c1`, for which the Potency is 14.1 µM (active).

Turning to `CCn1c(CNc2ccc(OC)cc2)nnc1SCC(=O)c1ccc(OC)cc1`, the Potency is 14.1 µM (active).

Consider `O=C(c1cc(-c2ccccc2O)on1)N1CCCC1`, for which the activity change, negative = inhibition is -29.8% (inactive).

For `COc1ccccc1-c1cc(C(=O)NCCCn2ccnc2)no1`, the activity change, negative = inhibition is -21.8% (inactive).

Consider `Cc1ccc(C)c(NC(CC(=O)c2ccccc2)C(=O)OCC(=O)c2cccs2)c1` (stereo not drawn), for which the activity change, negative = inhibition was -4.17% (inactive).

With `CCOc1ccc(-n2c(N)c(C(=O)NCC3CCCO3)sc2=S)cc1` (stereo not drawn), the Potency is 8.91 µM (active).
